The list is not random: actives were taken first. Their share in the collection is about 4.7%.
tim10-1 inh: growth inhibitors of tim10-1 mutant yeast, primary screen, luminescence, uHTS. S. cerevisiae tim10-1 ts strain growth, BacTiter-Glo, 24 h. inhibition, % at 20 µM. 330,000 compounds, 2.2% hits. AID 463190, 2010;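 active = inhibition of at least 40%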;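 also: mutant grown at 25 °C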
PfHsp90 set2: growth inhibition of PfHsp90-expressing yeast, primary screen, antimalarial PfHsp90 inhibitor project, S. cerevisiae, BacTiter-Glo luminescence, single point, set 2; BacTiter-Glo ATP, 48 h; yeast lacking PDR1 and PDR3 efflux regulators; inhibition, % at 9.4 µM; 310,000 compounds, 0.32% hits; AID 504621, 2011;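 active = every replicate shows inhibition above about 80%, whatever the replicate mean, limit read from the data; inconclusive = mean inhibition reaches the set limit but some replicate falls short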
TIM10 inh: growth inhibitors of isogenic TIM10 control yeast, primary screen, counter-screen for tim10-1 yeast inhibitor project, luminescence, uHTS | inhibition, % at 10 µM | S. cerevisiae TIM10 strain growth, BacTiter-Glo luminescence, 24 h | AID 463195, 2010 | 330,000 compounds, 1.4% hits;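 active = inhibition of 40% or more at the single tested concentration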;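 also: wild-type TIM10 isogenic control strain grown at permissive 25 °C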
EBI2 block: EBI2 receptor antagonists, beta-arrestin recruitment, primary screen, cell-based, luminescence, 7a,25-OHC stimulation, uHTS | 7a,25-OHC stimulated | AID 651636, 2012 | G-protein coupled receptor 183 (Homo sapiens), P32249 | inhibition, % at 5 µM | 360,000 compounds, 0.81% hits; in the data active = inhibition above about 38%;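 also: enzyme fragment complementation signal reports receptor beta-arrestin coupling in cells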
Target sequence (P32249 whole entry, looked up, the tested form may be a part): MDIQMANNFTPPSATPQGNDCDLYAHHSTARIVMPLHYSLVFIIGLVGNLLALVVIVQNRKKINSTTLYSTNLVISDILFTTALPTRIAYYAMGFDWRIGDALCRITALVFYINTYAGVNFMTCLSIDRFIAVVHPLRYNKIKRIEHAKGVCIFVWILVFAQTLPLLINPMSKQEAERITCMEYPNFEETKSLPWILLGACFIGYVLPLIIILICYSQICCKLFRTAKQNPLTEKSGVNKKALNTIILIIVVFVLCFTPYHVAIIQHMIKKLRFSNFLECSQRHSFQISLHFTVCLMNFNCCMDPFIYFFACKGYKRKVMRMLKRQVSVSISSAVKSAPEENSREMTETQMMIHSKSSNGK
tim23-1 inh: growth inhibitors of tim23-1 mutant yeast, primary screen, luminescence, uHTS | S. cerevisiae tim23-1 growth, BacTiter-Glo luminescence, 24 h | inhibition, % at 20 µM | 330,000 compounds, 1.3% hits | AID 463212, 2010;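 active = growth inhibition of the mutant yeast at or above 50%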;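 also: temperature-sensitive mutant grown at 25 °C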
SKKanGAS inh: S. pyogenes SKKanGAS growth inhibitors in kanamycin, primary screen, streptokinase expression inhibitor project, SKKanGAS strain, BacTiter-Glo luminescence; 6 h; inhibition, % at 7.5 µM; 300,000 compounds, 1.3% hits; AID 1662, 2009;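 active = mean replicate score, as percent of positive control median, at least 50; inconclusive = mean below 50 but one replicate at or above 50; inactive = mean and every replicate below 50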;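 also: strain carries kanamycin resistance gene driven by streptokinase promoter and grows in 40 µg/ml kanamycin; loss of luminescence reflects streptokinase promoter inhibition or plain growth inhibition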
Hits are given with their value; n = inactive; u = inconclusive; x = no result shown; ! = not active in a repeat.

SMILES	tim10-1 inh	PfHsp90 set2	TIM10 inh	EBI2 block	tim23-1 inh	SKKanGAS inh
COc1ccc(OC)c(/C=C/c2ccnc3ccccc23)c1	x	n	x	n	x	x
Cc1ccccc1-c1cnc(C(O)c2cc(Cl)cc(Cl)c2)[nH]1 (stereo not drawn)	x	x	x	n	x	x
CC(=O)Oc1cc(C(=O)OCC(=O)NC23CC4CC(CC(C4)C2)C3)cc(OC(C)=O)c1OC(C)=O	x	n	x	n	x	x
COc1ccc(C(=O)/C(C#N)=N/Nc2cccc([N+](=O)[O-])c2)cc1	x	n	x	n	x	51
Cc1ccc(NC(=O)c2ccc(C#CC3(O)CCCCC3)cc2)cc1C	n	x	n	n	n	51
COc1ccc(/C=C/C(=O)NC(=S)NNC(=O)c2c(-c3ccccc3)noc2C)cc1	n	n	n	n	n	89
COC(=O)c1ccc(CSc2n[nH]c(=S)s2)o1	n	n	n	n	n	62.8
O=C(NNC(=O)c1ccccc1OCc1ccccc1Cl)c1csc(N2CCOCC2)n1	n	n	n	n	n	60
CCCOc1ccc(C(=O)NC(=S)N2CCN(c3cc4c(cc3F)c(=O)c(C(=O)O)cn4CC)CC2)cc1	n	n	n	n	n	91
CCN(CC)C(=O)c1sc(NC(=O)Cc2ccccc2)c(C#N)c1C	n	n	n	n	n	n
CC(Sc1ccc(S(=O)(=O)N(C)C)cn1)C(=O)NC1CCCC1 (stereo not drawn)	n	n	n	n	n	x
COC(=O)c1ccc(NC(=O)c2sc3nc(-c4ccccc4)cn3c2C)cc1	n	n	n	n	n	71
OCC[C@@H]1C[C@H](O)[C@@H](O)[C@@]2(OCCc3cc(Cl)ccc32)O1	x	x	x	n	x	x
O=C(Nc1cc(Br)c(O)c(Br)c1)c1cccc(NC(=O)c2ccco2)c1	n	n	n	n	n	n
CCc1ccc(NC(=O)c2ccc3c(c2)C(=O)N(Cc2ccco2)C3=O)cc1	n	n	n	84	n	n
CC1C(=O)CC(c2ccccc2)N(C)C1c1ccccc1 (stereo not drawn)	n	n	n	n	n	n
CC1(C)CC[C@]2(C(=O)O)CC[C@]3(C)C(=CC[C@@H]4[C@@]5(C)CC[C@H](O[C@@H]6O[C@H](C(=O)O)[C@@H](O)[C@H](O[C@@H]7OC[C@H](O)[C@H](O)[C@H]7O)[C@H]6O)C(C)(C)[C@@H]5CC[C@]43C)[C@@H]2C1	n	108	n	n	n	x
O=C(O)CCc1cc(I)c(Oc2ccc(O)c(I)c2)c(I)c1	x	x	x	x	x	96.5
CCCCCc1nnc(NC(=O)c2cccc(S(=O)(=O)N3CCOCC3)c2)s1	n	x	n	n	n	x
O=C(/C=C/c1ccc2c(c1)OCCO2)N1CCN(c2ccc(F)cc2)CC1	n	n	n	44.3	n	n
O=C1N/C(=N\N=C\c2ccccn2)SC1Cc1cccc(SC(F)F)c1 (stereo not drawn)	n	n	n	n	n	94.2
Nc1ncnc2c(C3OC(CO)C(O)C3O)c[nH]c12 (stereo not drawn)	x	n	x	n	x	x
CCC(C)[C@H]1CNC(=O)C(=O)N1CCc1cccc2ccccc12 (stereo partly drawn)	x	x	x	n	x	x
O=c1cc(CN2CC(O)Cc3ccc4ccccc4c32)nc2sccn12 (stereo not drawn)	n	n	n	n	n	n
O=C(CSc1ncn[nH]1)N(C1CCCCC1)C1CCCCC1	n	x	n	n	n	n
SMILES	tim10-1 inh	PfHsp90 set2	TIM10 inh	EBI2 block	tim23-1 inh	SKKanGAS inh
CC(=O)COc1ncn(-c2ccccc2)n1	n	n	n	n	n	n
N#C/C(=C\c1cccn1-c1ccccc1)C(=O)NC1CCCCC1	n	n	n	n	n	n
CCOC(=O)c1sc(NC(=O)Nc2ccc(Cl)cc2)cc1C	n	n	n	n	n	81
N#Cc1cc(N)ccc1Sc1ccccc1	n	n	n	n	n	n
Cc1ccc(O)c(-c2cc(-c3ccc(F)cc3)no2)c1	n	n	n	n	n	n
Clc1ccc(Nc2ncnc3c2cnn3-c2ccccc2)cc1	n	n	n	n	n	81
O=S(=O)(c1ccc(Oc2ncnc3scc(-c4ccccc4)c23)cc1)N1CCOCC1	n	n	n	n	n	n
Cc1c(Cl)c(C(F)F)nn1CC(=O)NC1C(=O)N2C(C(=O)O)=C(CSc3nnnn3C)CSC12 (stereo not drawn)	x	n	x	n	x	119.0
CC12CCC(C/C1=N\N=C1\NC(=O)/C(=C\c3cccc(Br)c3)S1)C2(C)C (stereo not drawn)	n	n	n	n	n	103.6
O=C(NCCSc1ccccc1)c1ccc(Br)cc1	n	n	n	n	n	n
CC/C=C(\NC(C)=O)c1ccccc1	n	n	n	n	n	x
COc1ccc(C2=CC3=C(Br)C(=O)C(C)(OC(=O)c4cccs4)C(=O)C3=CO2)cc1 (stereo not drawn)	n	106.7	n	n	n	n
O=C(O)C1=NN(c2cc(Cl)c(S(=O)(=O)O)cc2Cl)C(=O)C1	x	n	x	n	x	x
CCc1c(C2(O)CCCCC2)[nH]c2ccc(C(F)(F)F)cc12	n	n	n	n	n	69
Cc1c(C(=O)NNC(=S)NCc2ccc(Cl)cc2)oc2ccccc12	n	n	n	n	n	82.3
COc1ccc2nc(N3C(=O)CNC3=S)sc2c1	n	n	n	n	n	65
N[C@@H](Cc1cc(I)c(Oc2cc(I)c(O)c(I)c2)c(I)c1)C(=O)O	n	x	n	x	n	n
COC(=O)NCC(C)OC(=O)Nc1cccc(Cl)c1 (stereo not drawn)	n	n	n	n	n	n
CC(=O)Oc1ccccc1C(=O)N(C1CCCCC1)C1CCCCC1	n	n	n	n	n	n
Cc1ccsc1C(=O)Nc1ccc(S(=O)(=O)N2CCOCC2)cc1	n	n	n	n	n	x
N[C@@H](Cc1cc(I)c(Oc2ccc(O)c(I)c2)c(I)c1)C(=O)O	n	n	n	n	n	62.1!
Cc1c(Cl)cccc1N=c1c([N+](=O)[O-])nn(-c2ccccc2)n1O	n	n	n	n	n	n
CC(=O)Nc1ccc2c(c1)C(=O)c1cccc(C(=O)O)c1-2	x	n	x	n	x	x
N=C1SCC(=O)N1c1ncc(Cc2ccc(F)cc2)s1	n	n	n	n	n	74

High-throughput results deposited in PubChem BioAssay by several laboratories.
